Measured values reported in PubChem BioAssay (NCI).
About 83,000 compounds went through this panel and 20% of them were active in at least one assay; those are over-represented in the sample as a whole.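 96-well plates, one dose, 48 hours. Percent growth reported; active if below 10.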 Unmarked numbers belong to inactive results. Active and inactive are the calls of the source.

Legend:
Experiment in all cases: NCI-60 one-dose screen, 48 h (100 = growth as untreated, 0 = no growth, -100 = all killed)
Details in all cases: 10 µM unless noted
HCT-15 colon = test system: HCT-15 colon
HT29 colon = test system: HT29 colon
SNB-75 CNS = test system: SNB-75 CNS
SNB-19 CNS = test system: SNB-19 CNS
U251 CNS = test system: U251 CNS
PC-3 prostate = test system: PC-3 prostate
SK-MEL-5 melanoma = test system: SK-MEL-5 melanoma
UACC-62 melanoma = test system: UACC-62 melanoma
LOX IMVI melanoma = test system: LOX IMVI melanoma
SK-MEL-28 melanoma = test system: SK-MEL-28 melanoma
SK-MEL-2 melanoma = test system: SK-MEL-2 melanoma
EKVX NSCLC = test system: EKVX NSCLC
SN12C renal = test system: SN12C renal
UO-31 renal = test system: UO-31 renal
TK-10 renal = test system: TK-10 renal
ACHN renal = test system: ACHN renal
CAKI-1 renal = test system: CAKI-1 renal
A498 renal = test system: A498 renal
MOLT-4 leukemia = test system: MOLT-4 leukemia
CCRF-CEM leukemia = test system: CCRF-CEM leukemia

| SMILES | growth (HCT-15 colon) | growth (HT29 colon) | growth (SNB-75 CNS) | growth (SNB-19 CNS) | growth (U251 CNS) | growth (PC-3 prostate) | growth (SK-MEL-5 melanoma) [%] | growth (UACC-62 melanoma) [%] | growth (LOX IMVI melanoma) | growth (SK-MEL-28 melanoma) [%] | growth (SK-MEL-2 melanoma) [%] | growth (EKVX NSCLC) [%] | growth (SN12C renal) | growth (UO-31 renal) | growth (TK-10 renal) | growth (ACHN renal) | growth (CAKI-1 renal) [%] | growth (A498 renal) [%] | growth (MOLT-4 leukemia) | growth (CCRF-CEM leukemia) |
| --- | --- | --- | --- | --- | --- | --- | --- | --- | --- | --- | --- | --- | --- | --- | --- | --- | --- | --- | --- | --- |
| C=C(C)[C@H]1CC/C(C)=C/CC[C@]2(C)O[C@H]2CC/C(COC(=O)[C@@H](OC(C)=O)[C@H](NC(=O)c2ccccc2)c2ccccc2)=C\[C@@H]1O | 105% | 102% | 72.6% | 81.8% | 99.2% | 90.1% | 78.8 | 59.3 | 93.1% | 104 | 119 | 84.7 | 93.8% | 79.4% | 99.7% | 116% | 89.6 | 92.8 | 98.2% | – |
| COc1ccc(-c2nc(SCCC(C)C)nc(N/N=C(/C)c3ccc(C)cc3)c2C#N)cc1 | 92.9% | 112% | 84% | 86.8% | 103% | 85.8% | 94.3 | 87.4 | 91% | 103 | 106 | 90.8 | 75% | 66% | 107% | 89.6% | 83.2 | – | 88.3% | 94.4% |
| COc1ccc(C(=O)/C=C/c2ccc(OCc3ccccc3)c(OC)c2)cc1OC | 45.8% | 10.6% | 34.1% | 87.1% | 10.1% | 46% | 66.1 | 70.8 | 34.3% | 89.6 | 83.5 | 54.7 | 61.1% | 43.8% | 48.4% | 79.8% | 55.5 | – | 44.8% | 17.4% |
| CCCN=C(N)c1ccc(NC(=O)c2ccc(C(=O)Nc3ccc(C(N)=NCCC)cc3)cc2)cc1 | 99.7% | 102% | 78.1% | 105% | 107% | 90.8% | 27.2 | 90.2 | 108% | 110 | 97.2 | 96.1 | 93.1% | 79.8% | 99% | 91.8% | 95 | – | 78.2% | 108% |
| CNC(=O)NCC1OC(n2cnc3c(NC(=O)Nc4ccccc4)ncnc32)C(O[Si](C)(C)C(C)(C)C)C1O[Si](C)(C)C(C)(C)C (configuration not stated) | 21.3% | -67.7% (active) | 45.8% | 76.1% | 17.2% | 7.78% (active) | 48.2 | 41.9 | 13.3% | 60 | 56.7 | 23.4 | -79.3% (active) | 48.3% | 34.2% | 20.5% | 59.5 | – | 24.1% | 42.6% |
| O=C(/C=C/c1ccc[nH]1)c1ccc(-n2ccc(C(F)(F)F)n2)cc1 | 86.6% | 97.3% | 51.6% | 75.5% | 20% | 8.84% (active) | 99.9 | 90.3 | 97.1% | 103 | 95 | 79.1 | 60.1% | -77.1% (active) | 103% | 99.5% | 93.4 | – | 72.5% | 25.7% |
| CCCCCCCCOc1ccc(/C=N/Nc2cc(C)nc3ccc(Cl)cc23)cc1 | -82.3% (active) | -55.9% (active) | 52.2% | 9.5% (active) | -61% (active) | -62.9% (active) | 96 | 91.2 | -90.7% (active) | 64.3 | 95.6 | 55.7 | -82.4% (active) | 79.2% | -35.7% (active) | -1.15% (active) | 41.6 | – | -14.1% (active) | 2.23% (active) |
| Cc1[nH]n(-c2cccc(Cl)c2)c(=O)c1/C=C1\C=Nc2ccc(Br)cc21 | 59.2% | 11.1% | -13.5% (active) | 78.1% | 7.54% (active) | 31.2% | 60.4 | 37.4 | 4.2% (active) | 71.2 | 73.4 | 41.1 | 3.46% (active) | -9.91% (active) | -51.3% (active) | 11.6% | 22.4 | – | 26.9% | 6.42% (active) |
